{"source": "the OligoGym collection"}
{"biological_target": "NEUROD6", "assay": "pooled miR-30 sensor sort-seq; sequence = guide strand", "settings": "shRNA"}
{"sequence": "TAAGTTGTCCAGAGCGTCGTTG", "sensor-assay potency score (higher = more potent)": -0.475}
{"sequence": "AATAGTTGAAACACACTTCAGA", "sensor-assay potency score (higher = more potent)": -0.228}
{"sequence": "TTTGTCTTAATTAGACAGGGGA", "sensor-assay potency score (higher = more potent)": -0.0326}
{"sequence": "TTAAGTTGTCCAGAGCGTCGTT", "sensor-assay potency score (higher = more potent)": -0.144}
{"sequence": "TTTTCATCTTCCTCTTCCCTGT", "sensor-assay potency score (higher = more potent)": -0.025}
{"sequence": "TTGTCTTAATTAGACAGGGGAG", "sensor-assay potency score (higher = more potent)": -1.08}
{"biological_target": "NF1", "assay": "pooled miR-30 sensor sort-seq; sequence = guide strand", "settings": "shRNA"}
{"sequence": "TATTACTGTAGCTTCTATCAGA", "sensor-assay potency score (higher = more potent)": -0.358}
{"sequence": "TACTAAGAAAGTAACAACGTGG", "sensor-assay potency score (higher = more potent)": 0.245}
{"sequence": "TAGAAGGAATATCACATCCTAC", "sensor-assay potency score (higher = more potent)": -0.685}
{"sequence": "TAAAATAGCAATATCATCCCAC", "sensor-assay potency score (higher = more potent)": 0.315}
{"sequence": "TTTGCTTTGAAAACGGTCCTGC", "sensor-assay potency score (higher = more potent)": 0.844}
{"sequence": "TTGTAGGACAATCAGATGCTAT", "sensor-assay potency score (higher = more potent)": -0.838}
{"sequence": "TATTCTACCATCTTATTCCTAA", "sensor-assay potency score (higher = more potent)": -0.177}
{"sequence": "TTTGTAGATAGGTAGCACCATA", "sensor-assay potency score (higher = more potent)": -1.19}
{"sequence": "TAACTGATGAAGAACCAGCAGA", "sensor-assay potency score (higher = more potent)": -0.956}
{"sequence": "TAGCAGTAACTCTTTGTCGTTT", "sensor-assay potency score (higher = more potent)": -0.737}
{"biological_target": "NFE2L1", "assay": "pooled miR-30 sensor sort-seq; sequence = guide strand", "settings": "shRNA"}
{"sequence": "TTACTCAACACAAGCATTCTAG", "sensor-assay potency score (higher = more potent)": 0.0111}
{"sequence": "TTGATGATTTTGTCATTGGTGA", "sensor-assay potency score (higher = more potent)": -0.465}
{"sequence": "TTTCGCTTTCTCGCACCCCGTT", "sensor-assay potency score (higher = more potent)": -0.883}
{"sequence": "TAATTGTCCAGGTCTATGCTCT", "sensor-assay potency score (higher = more potent)": -0.487}
{"sequence": "TTCCTGTACACTGACCCGCAGT", "sensor-assay potency score (higher = more potent)": -0.906}
{"sequence": "TTATGCTGGAAATGTCTGCTGG", "sensor-assay potency score (higher = more potent)": -0.294}
{"sequence": "TCGTCCGTTCTCATCTCGCAGC", "sensor-assay potency score (higher = more potent)": -1.23}
{"sequence": "TAAGTCTCCACTGACTGGGGGG", "sensor-assay potency score (higher = more potent)": -0.685}
{"sequence": "TAAGTATCCACGTCCACCCGTA", "sensor-assay potency score (higher = more potent)": 0.169}
{"sequence": "TTAGCAGCTTTGAATATTGGGC", "sensor-assay potency score (higher = more potent)": -0.506}
{"sequence": "TTGAATATTGGGCATCTCCTTT", "sensor-assay potency score (higher = more potent)": -0.276}
{"sequence": "TTGTCCAGGTCTATGCTCTTGG", "sensor-assay potency score (higher = more potent)": -0.582}
{"biological_target": "NFYC", "assay": "pooled miR-30 sensor sort-seq; sequence = guide strand", "settings": "shRNA"}
{"sequence": "TAGAGCTGCTGTCCATCTGTGA", "sensor-assay potency score (higher = more potent)": -0.297}
{"sequence": "TGTGTTAGTGATGATCTGCTGC", "sensor-assay potency score (higher = more potent)": 0.227}
{"sequence": "TCTTGGAACAATATCGATGAGA", "sensor-assay potency score (higher = more potent)": -0.931}
{"sequence": "TTGCTGGATCTGGTAGAGCTGC", "sensor-assay potency score (higher = more potent)": -1.31}
{"sequence": "TAATCTTCTTAATACGAGCCAG", "sensor-assay potency score (higher = more potent)": -0.951}
{"sequence": "TATTGCATCTTTCTGCTGGAGA", "sensor-assay potency score (higher = more potent)": -0.521}
{"sequence": "TTATCTTCTGTGTGAATCCAGG", "sensor-assay potency score (higher = more potent)": -0.977}
{"sequence": "AAATATTGCATCTTTCTGCTGG", "sensor-assay potency score (higher = more potent)": 0.522}
{"sequence": "TTGAGTGCCTGATACAGGCTGG", "sensor-assay potency score (higher = more potent)": -0.146}
{"sequence": "TAGCATTGGACACACACTCAAC", "sensor-assay potency score (higher = more potent)": -0.948}
{"sequence": "TAAGCGGATATACTGCAGCTGG", "sensor-assay potency score (higher = more potent)": -0.727}
{"sequence": "ATCTCTTGGAACAATATCGATG", "sensor-assay potency score (higher = more potent)": -1.33}
